# Experimental data reported in publication PMC12214610.
# Target: Large ribosomal subunit protein uL5 (UniProt P62399)
row,Substance,listed as a hit
1,"Large ribosomal subunit protein bL31, P0A7M9",yes
2,"Small ribosomal subunit protein uS19, P0A7U3",yes
3,"Large ribosomal subunit protein bL27, P0A7L8",yes

# Target: Small ribosomal subunit protein bS1 (UniProt P0AG67)
row,Substance,listed as a hit
1,"Small ribosomal subunit protein uS10, P0A7R5",yes
2,"Small ribosomal subunit protein uS11, P0A7R9",yes
3,"Small ribosomal subunit protein uS7, P02359",yes
4,"Small ribosomal subunit protein uS9, P0A7X3",yes
